# Only a selection was taken, and the strongest signals are over-represented in it overall.
# How the values were obtained:
# Assay in all cases: glycan array binding signal (z-score within array); higher = stronger binding
# Details in all cases: glycan notation: IUPAC condensed, linker removed
# [1] = target: Fuc(a1-2)Gal(b1-3)GalNAc(b1-3)Gal(a1-4)Gal(b1-4)Glc
# Method in brief: (§1)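 The binding signal is a Z-score computed within each array and averaged over linkers. Arrays of the same protein sequence at different concentrations or buffers were also averaged together. Data originate from 3228 arrays in the Consortium for Functional Glycomics database, kept only where the protein sequence was available.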
# [2] = target: Fuc(a1-2)Gal(b1-3)[Fuc(a1-4)]GlcNAc(b1-2)Man(a1-3)[Fuc(a1-2)Gal(b1-3)[Fuc(a1-4)]GlcNAc(b1-2)Man(a1-6)]Man(b1-4)GlcNAc(b1-4)[Fuc(a1-6)]GlcNAc(b1-4)[Fuc(a1-6)]GlcNAc
# Method in brief: as §1
# [3] = target: Fuc(a1-2)Gal(b1-4)GlcNAc(b1-3)[Fuc(a1-3)[Gal(b1-4)]GlcNAc(b1-6)]Gal(b1-4)Glc
# Method in brief: as §1
# [4] = target: Fuc(a1-2)Gal(b1-4)GlcNAc(b1-6)GalNAc
# Method in brief: as §1
# [5] = target: Fuc(a1-2)Gal(b1-4)[Fuc(a1-3)]GlcNAc
# Method in brief: as §1
# [6] = target: Fuc(a1-2)Gal(b1-4)[Fuc(a1-3)]GlcNAc(b1-3)Gal(b1-4)[Fuc(a1-3)]GlcNAc(b1-3)Gal(b1-4)[Fuc(a1-3)]GlcNAc
# Method in brief: as §1
# [7] = target: Fuc(a1-2)[Gal(a1-3)]Gal(b1-3)GalNAc(b1-3)Gal(a1-4)Gal(b1-4)Glc
# Method in brief: as §1
# [8] = target: Fuc(a1-2)[Gal(a1-3)]Gal(b1-3)GlcNAc(b1-2)Man(a1-3)[Fuc(a1-2)[Gal(a1-3)]Gal(b1-3)GlcNAc(b1-2)Man(a1-6)]Man(b1-4)GlcNAc(b1-4)GlcNAc
# Method in brief: as §1
# [9] = target: Fuc(a1-2)[GalNAc(a1-3)]Gal(b1-4)Glc
# Method in brief: as §1
# [10] = target: Fuc(a1-2)[GalNAc(a1-3)]Gal(b1-4)GlcNAc
# Method in brief: as §1
# [11] = target: Fuc(a1-3)[Gal(b1-4)]GlcNAc(b1-3)Gal(b1-4)[Fuc(a1-3)]GlcNAc
# Method in brief: as §1
# [12] = target: Fuc(a1-3)[Gal(b1-4)]GlcNAc(b1-4)Gal(b1-4)[Fuc(a1-3)]GlcNAc(b1-4)Gal(b1-4)[Fuc(a1-3)]GlcNAc
# Method in brief: as §1
# [13] = target: Fuc(a1-3)[Gal(b1-4)]GlcNAc(b1-6)[Gal(b1-3)GlcNAc(b1-3)]Gal(b1-4)Glc
# Method in brief: as §1
# [14] = target: Fuc(a1-3)[Gal(b1-4)]GlcNAc(b1-6)[Neu5Ac(a2-3)Gal(b1-3)]GalNAc
# Method in brief: as §1
# [15] = target: Gal(a1-3)Gal(b1-3)GlcNAc(b1-2)Man
# Method in brief: as §1
# [16] = target: Gal(a1-3)Gal(b1-3)GlcNAc(b1-3)GalNAc
# Method in brief: as §1
# [17] = target: Gal(a1-3)Gal(b1-4)[Fuc(a1-3)]GlcNAc
# Method in brief: as §1
# [18] = target: Gal(a1-4)Gal(b1-3)GlcNAc(b1-2)Man(a1-3)[Gal(a1-4)Gal(b1-3)GlcNAc(b1-2)Man(a1-6)]Man(b1-4)GlcNAc(b1-4)GlcNAc
# Method in brief: as §1
# [19] = target: Gal(b1-2)Gal
# Method in brief: as §1
# [20] = target: Gal(b1-3)GlcNAc(b1-3)GalNAc
# Method in brief: as §1
# [21] = target: Gal(b1-3)GlcNAc(b1-6)GalNAc
# Method in brief: as §1
# [22] = target: Gal(b1-3)[Fuc(a1-4)]GlcNAc
# Method in brief: as §1
# [23] = target: Gal(b1-3)[Neu5Ac(a2-6)]GlcNAc(b1-6)Gal(b1-4)Glc
# Method in brief: as §1
# [24] = target: Gal(b1-4)GalNAc(a1-3)[Fuc(a1-2)]Gal(b1-4)GlcNAc
# Method in brief: as §1
# [25] = target: Gal(b1-4)GlcNAc(b1-2)Man(a1-3)[GlcNAc(b1-2)Man(a1-6)]Man(b1-4)GlcNAc(b1-4)GlcNAc
# Method in brief: as §1
# [26] = target: Gal(b1-4)GlcNAc(b1-2)Man(a1-6)[Man(a1-3)]Man(b1-4)GlcNAc(b1-4)GlcNAc
# Method in brief: as §1
# [27] = target: Gal(b1-4)GlcNAc(b1-2)[Gal(b1-4)GlcNAc(b1-6)]Man(a1-6)[Gal(b1-4)GlcNAc(b1-2)Man(a1-3)]Man(b1-4)GlcNAc(b1-4)GlcNAc
# Method in brief: as §1
binder,measurement,setting,value
OrysaEULS2 (Oryza sativa) (protein) MVYCRANPNYAMTARNGAVVLAPANPKDEYQHWIKDMRWSTSIKDEEGYPAFALVNKATGQAIKHSLGQSHPVRLVPYNPEVMDESVLWTESRDVGNGFRCIRMVNNIYLNFDAFHGDKYHGGVRDGTDIVLWKWCEGDNQRWKIQPYYILEQKLISEEDLNSAVDHHHHHH,glycan array binding signal (z-score),[1],-0.184
same,glycan array binding signal (z-score),[2],-0.187
same,glycan array binding signal (z-score),[3],-0.276
same,glycan array binding signal (z-score),[4],-0.163
same,glycan array binding signal (z-score),[5],-0.191
same,glycan array binding signal (z-score),[6],-0.194
same,glycan array binding signal (z-score),[7],-0.248
same,glycan array binding signal (z-score),[8],-0.081
same,glycan array binding signal (z-score),[9],-0.205
same,glycan array binding signal (z-score),[10],-0.2
same,glycan array binding signal (z-score),[11],-0.27
same,glycan array binding signal (z-score),[12],-0.163
same,glycan array binding signal (z-score),[13],-0.183
same,glycan array binding signal (z-score),[14],-0.16
same,glycan array binding signal (z-score),[15],-0.28
same,glycan array binding signal (z-score),[16],-0.176
same,glycan array binding signal (z-score),[17],-0.216
same,glycan array binding signal (z-score),[18],2.38
same,glycan array binding signal (z-score),[19],-0.142
same,glycan array binding signal (z-score),[20],-0.179
same,glycan array binding signal (z-score),[21],-0.218
same,glycan array binding signal (z-score),[22],-0.191
same,glycan array binding signal (z-score),[23],-0.179
same,glycan array binding signal (z-score),[24],-0.199
same,glycan array binding signal (z-score),[25],1.37
same,glycan array binding signal (z-score),[26],5.65
same,glycan array binding signal (z-score),[27],1.53
